# MCF10A rereplic: inducers of DNA re-replication in MCF 10A breast cells. 350,000 compounds, 2.9% hits. MCF 10A DNA re-replication, Hoechst nuclear intensity, 48 h. Potency, µM (doses to about 46.1 µM), for inactives: at the top dose activity, positive = re-replication, most hits filed as activators; note: potency is the fitted concentration of half-maximal effect; % of control where 0% means no effect; nearly all actives have a fitted effect of over 50% in size
# S2 tox: cell viability loss in ATXN counter-screen; S2 cells (HEK-293 line with an ATXN2-luciferase reporter) viability, CellTiter-Fluor protease fluorescence, 24 h; Potency, µM (highest dose often 56.7 µM), usual class: cytotoxic; 400,000 compounds, 0.49% hits; AID 651635; note: potency is the fitted concentration of half-maximal effect; nearly all actives have a fitted effect of over 40% in size
# PINK1 modulator: changes PINK1 expression. PINK1 immunofluorescence, high-content cytometry, 24 h. 410,000 compounds, 0.2% hits. Potency, µM (top dose mostly 76.6 µM), without a hit: at the highest dose activation (PINK1 increase), actives largely listed as activators. AID 624263; active = well fitted activation curve with a large enough effect; inconclusive = small, poorly fitted or top-dose-only effect; cell line not stated here; note: potency is the fitted concentration of half-maximal effect; % of control where 0% means no effect; nearly all actives have a fitted effect of over 65% in size
#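 Decision-based qHTS: stable cells, 24 h exposure to five compound concentrations, CCCP as control. Fixed cells stained for PINK1 plus nuclear, mitochondrial and cell markers, cytometer read.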
# SW480 rerep: DNA re-replication induction in SW480 cells. SW480 DNA re-replication, Hoechst DNA content imaging, 48 h. Potency, µM (doses to about 46.1 µM), for inactives: at the top dose re-replication activation, most hits filed as activators. 340,000 compounds, 1.8% hits. AID 624297; note: potency is the fitted concentration of half-maximal effect; % of control where 0% means no effect; nearly all actives have a fitted effect of over 55% in size
#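 Cells (250 per well) received 23 nL compound or DMSO by pin tool and were kept 48 hr at 37 C, 5% CO2. Nuclei were then stained with Hoechst for 40 min and scanned for DNA content.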
# ATXN2 expr inh: inhibitors of ATXN2 expression; HEK-293 ATXN2-luciferase reporter, luminescence, 24 h; Potency, µM (series often up to 57 µM), for inactives: at the highest dose activity change, negative = inhibition, usual class: inhibitors; 360,000 compounds, 0.72% hits; AID 1745845; note: potency is the fitted concentration of half-maximal effect; % is set by controls: 0 for no effect and ±100 for the full control effect; nearly all actives have a fitted effect of over 55% in size
#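 ATXN2-luciferase reporter cells (luciferase flanked by upstream and downstream ATXN2 gene portions) were treated 24 h at 37 °C with compounds at up to 57 uM. SteadyGlo luminescence gave expression; GF-AFC fluorescence gave viability.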
# IL1B secr inh: inhibitors of inflammasome signaling (IL-1 beta secretion) | THP-1 LPS/ATP IL-1B secretion, AlphaLISA, 16 h; stronger effect = lower value | activity change, % at 57.5 µM | 360,000 compounds, 4.7% hits; in the data active = activity change below about -50%; inconclusive = mostly about -30% to -49%; note: % is set by controls: 0 for no effect and ±100 for the full control effect
#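 Secreted IL-1B measured by AlphaLISA bead assay after 16 h compound exposure of THP-1 cells; compounds (final up to 57.5 uM) added 1 h before LPS (250 ng/mL) and ATP (1.25 mM) stimulation; lower signal means less secretion.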
# Numbers without * were called inactive; i = inactive; ? = inconclusive; · = no result given; [ ] = remark or other dose. Sampled rows, rich in hits. Any-hit rate of the full collection: about 7.1%. Unless noted, calls come from the whole dose curve; as a rule, active = well fitted curve in the direction sought with a large enough effect; inconclusive = small, poorly fitted or top-dose-only effect, or another doubt; inactive = no such curve, though single readings can be large; an effect the other way counts as inactive or inconclusive.
SMILES,MCF10A rereplic,S2 tox,PINK1 modulator,SW480 rerep,ATXN2 expr inh,IL1B secr inh
CC(=O)C1=CCC(c2ccccc2)N(Cc2ccccc2)C1 (centres undefined),·,·,·,·,·,-112*
O=[N+]([O-])c1cc(Cl)ccc1N1CCCC1,2%,i,2%,3%,-2%,0
Cc1ccc(NC(=O)CN(C)CC(=O)Nc2ccc(F)c(Cl)c2)cc1,21µM*,i,5%,-4%,6%,-29
Cc1ccc(C(=O)/C=C/c2ccc3c(c2)OCO3)o1,?,i,3%[38.3 µM],27%,7%,-50*
COc1cc(C)ccc1OCCSc1nc2ccc(NC(=O)c3ccco3)cc2s1,·,?,1%,·,-38%,·
CCN(CC)CCN(C(=O)c1ccc2c(c1)CCCC2)c1nc2c(C)cccc2s1,?,i,45µM*,4%,-19%,-16
CC12CCC(=O)N1C(C(=O)NCCN1C(=O)S/C(=C\c3ccc(F)cc3)C1=O)CS2 (centres undefined),2%,i,2%,11%,3%,-63*
CC(=O)Nc1ccc(C)cc1-c1nc2ccccc2n(CC(=O)c2ccc(C)c(C)c2)c1=O,·,·,0%,·,·,·
O=c1[nH]c(C2CCN(S(=O)(=O)c3ccc(C(F)(F)F)cc3)CC2)nc2c1nnn2Cc1cccc(F)c1,-7%,i,3%,-7%,-36%,?
CC(C)Nc1nc(Oc2ccc(Cl)cc2)cc(C(F)(F)F)n1,23µM*,i,15%,8%,-26%,21
COc1ccc2c(c1)c1ccc3c(c1n2C)C(=O)C=CC3=O,?,i,9%,-5%,·,-6
CCOC(=O)[C@H]1[C@H]2COc3ccc(Br)cc3[C@H]2N2C(=O)CN(Cc3ccc(Cl)cc3)C(=O)[C@@]12C,0%,i,2%,?,-25%,-52*
Cc1ccc(NC(=O)Nc2cnccn2)cc1,5%,i,0%,12%,61%,-2
CC(C)N1CCN(S(=O)(=O)c2ccc3ccccc3c2)CC1,-1%,i,0%,4%,·,-7
CCNC(=O)C1CCCN1S(=O)(=O)c1ccc(C)cc1 (centres undefined),21µM*,i,-3%[38.3 µM],0%,7%,0
O=C(NCc1cccnc1)/C(=C/c1ccc(-c2ccc(Cl)cc2)o1)S(=O)(=O)c1ccccc1,9.2µM*,·,-7%[38.3 µM],9.2µM*,13µM*,-106*
CCCOc1ccc(/C=N/NC(=O)CSCc2ccc([N+](=O)[O-])cc2)cc1OCC,0%,i,5%,-3%,9%,-16
CCOc1ccc(OCC)c(NC(=O)c2nnn(CC(=O)Nc3cc(Cl)ccc3OC)c2N)c1,·,10µM*,3%,·,?,·
CCOc1cccc(N(C(=O)C2COc3ccccc3O2)C(C(=O)NC2CCCCC2)c2ccc(O)cc2)c1 (centres undefined),?,i,9%,17%,-13%,-4
Cc1cccc(CN2C(=O)N/C(=C/c3cc(C)n(-c4ccccn4)c3C)C2=O)c1,?,i,5%,1%,3%,-9
COc1ccc(N2Cc3cccc(C(=O)Nc4ccc(C(C)C)cc4)c3C2=O)cc1,·,i,0%,·,15%,·
O=C(Nc1ccccc1Cl)C1CCCN(S(=O)(=O)c2cccc3cccnc23)C1 (centres undefined),?,i,2%,9%,·,-18
COC(=O)c1ccccc1C(=O)N1CCOc2ccc(CN3CCN(c4ccccn4)CC3)cc2C1,·,i,0%,·,·,·
O=C1C(Nc2cccc(O)c2)=C(N2CCCCC2)C(=O)c2ccccc21,3%,i,0%[38.3 µM],1%,-14%,-84*
N#Cc1c(N)nc(SCc2ccncc2)c(C#N)c1-c1cccs1,?,?,-3%[38.3 µM],?,?,-51*
SMILES,MCF10A rereplic,S2 tox,PINK1 modulator,SW480 rerep,ATXN2 expr inh,IL1B secr inh
Cc1coc2cc3oc(=O)c(CCC(=O)NCc4ccc(Cl)cc4)c(C)c3cc12,·,i,1%,·,0%,·
CCCCNC(=O)C[C@@H]1C[C@@]2(C(=O)OC)CCCCC=C2N(Cc2ccc(Cl)cc2Cl)C1=O,·,32µM*,1%,·,?,-5
O=C(c1ccccc1C(F)(F)F)N1CCOc2c(cc(-c3nc4ccccc4s3)cc2OC2CCOC2)C1 (centres undefined),·,i,-1%,·,·,·
O=C(CC1C[C@H](C(=O)N2CCOCC2)[C@@]2(CCC3CCCC3)c3[nH]c4ccccc4c3CCN2C1=O)NCc1cccc(C(F)(F)F)c1 (some centres undefined),4%,i,-1%,-3%[9.22 µM],2%,3
Cc1nc(Cl)sc1C(=O)Nc1ccc(C(C)(C)C)cc1,11%,i,10%,?,26%,-91*
CCCCCCCCCCCC(=O)NC(C(=O)OCC)C(O)c1cccc([N+](=O)[O-])c1 (centres undefined),?,i,6%,?,-19%,-79*
CCOC(=O)Cn1nc(C)c(NC(=O)COc2ccc(Cl)cc2C)c1C,·,i,1%,·,-26%,·
CCOC(=O)c1c(NC(=O)C(C)OC(=O)c2ccc(NC(=O)CC#N)cc2)sc2c1CCCC2 (centres undefined),?,i,?,10%,-13%,-80*
O=C1C(Cl)=C(NCCc2ccccc2)C(=O)N1CCc1ccccc1,?,i,22%,-4%[9.22 µM],15%,-19
Cc1csc2nc(COC(=O)c3cccc(NC(=O)COc4ccccc4Cl)c3)cc(=O)n12,·,·,1%,·,·,·
CNC(C)C#Cc1ccc2sc3cccc(OC)c3c(=O)c2c1 (centres undefined),?,i,2%,7.3µM*,-27%,-80*
Cc1cc(C(O)c2ncc(-c3ccc(Oc4ccccc4)cc3)[nH]2)ccc1F (centres undefined),·,?,1%,·,?,-53*
O=C(Cn1sc2ccccc2c1=O)NC12CC3CC(CC(C3)C1)C2,?,?,-1%,?,-33%,-99*
Cc1ccc(-n2nc3c(N4CCC(C(=O)N5CCCCC5)CC4)nnc(C)c3c2C)cc1,·,i,-1%,·,-19%,·
NC(Cc1ccc(Cl)cc1)c1csc(Nc2ccc(S(N)(=O)=O)cc2)n1 (centres undefined),·,?,4%,·,?,?
CC(C)(C)c1ccc(OCCNCc2ccccc2)cc1,-3%,i,-2%,-4%,-4%,-93*
COc1ccccc1CN(C)C(=O)COC(=O)c1cc(C)oc1C,5%,i,2%,-114%,-22%,-18
Cc1ccc2nc3c(cc(C(=O)NCC4CCCO4)c(=N)n3C3CCCC3)c(=O)n2c1 (centres undefined),?,·,1%,10%,?,6
CCOC(=O)CNC(=S)N(Cc1ccc(C)cc1)Cc1ccc(C)o1,16%,i,-3%,-3%,-1%,-55*
Cc1nc(N2CCN(c3ccccn3)CC2)c2c(C)c(C(=O)Nc3ccc(F)cc3Cl)sc2n1,16µM*,?,3%,?,·,?
Cc1ccc(NC(=O)c2sc3nc(-c4ccncc4)ccc3c2N)cc1,·,i,32µM*,·,4%,·

# Bioassay records as filed in PubChem BioAssay.
